Assay [1] can be described thus: viability loss in pontine glioma line – cell-based, JHH-DIPG-1, MIPE4.0, CellTiter-Glo, qHTS, dose response (AID 1347062; cut-off not given, nearly all actives have AC50 up to about 27 µM). To be noted: JHH-DIPG-1 viability, CellTiter-Glo ATP luminescence. In general terms: ATP-based viability assays read luminescence as a measure of living cells.
Assay [2] is described as follows: growth inhibition of DIPG cells – cell-based, MIPE4.0 library, CellTiter-Glo luminescence, qHTS (AID 1347066; cut-off not given, nearly all actives have AC50 up to about 30 µM;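 note: cells exposed to compound for 48 hours before readout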). To be noted: SU-DIPG-VI viability, CellTiter-Glo ATP luminescence.
Assay [3] is described as follows: growth inhibition of DIPG cells – cell-based, MIPE5.0 library, qHTS (AID 1347068; cut-off not given, nearly all actives have IC50 up to about 30 µM;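 for IC50: cells exposed to compound for 48 hours before viability readout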). To be noted: SU-DIPG-XXV viability. For orientation: qHTS replaces the single test concentration by a dilution series.
Assay [4] can be described thus: viability loss in pontine glioma line – cell-based, SU-DIPG-XIII, MIPE5.0, CellTiter-Glo, qHTS, dose response (AID 1347064; cut-off not given, nearly all actives have AC50 up to about 23 µM;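 for AC50: cells exposed to compound for 48 hours before the viability read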). To be noted: CellTiter-Glo ATP luminescence.
Assay [5] is described as follows: viability loss in pontine glioma line – cell-based, SU-DIPG-XXV, MIPE5.0, CellTiter-Glo, qHTS, dose response (AID 1347065).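 Note: cells exposed to compound for 48 hours before ATP readout.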 The conditions noted are these: CellTiter-Glo ATP luminescence.
Assay [6] is described as follows: JHH-DIPG-1 glioma cell viability, MIPE5.0 library, CellTiter-Glo luminescence, qHTS (AID 1347067).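 Note: cells exposed to compound for 48 hours before readout.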 To be noted: JHH-DIPG-1 glioma viability, CellTiter-Glo ATP luminescence.
Assay [7] in a line: growth inhibition, single agents and combos, LFS_MB_1R, cell-based, cisplatin or BGB combos, synergistic combos for chromothripsis tumors (AID 1671452; in the data active = inhibition above about 80%;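 note: cells exposed for 96 hours before readout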). The conditions noted are these: LFS_MB_1R medulloblastoma cells, stronger effect = higher value.
Assay [8] can be described thus: growth inhibition, single agents and combos, CRL2098, cell-based, BGB or cisplatin IC20 combos, synergistic combos for chromothripsis tumors (AID 1671454; in the data active = inhibition above about 80%;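 note: cells exposed for 96 h before readout; 0% = vehicle DMSO and 100% = killing by high DMSO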). To be noted: CRL2098 osteosarcoma cells, drug combinations, stronger effect = higher value.
Assay [9] can be described thus: growth inhibition, single agents and combos, HD-MB03, cell-based, BGB or cisplatin IC20 combos, synergistic combos for chromothripsis tumors (AID 1671455; in the data active = inhibition above about 83%;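 note: 0% = vehicle DMSO and 100% = high DMSO as cytotoxic control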). To be noted: HD-MB03 medulloblastoma cells, stronger effect = higher value.
The nature of assay [10]: growth inhibition, single agents and combos, UWB1.289, cell-based, BGB or cisplatin combos, synergistic combos for chromothripsis tumors (AID 1671456; in the data active = inhibition above about 80%;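 note: cells exposed to compound for four days; 0% = vehicle DMSO and 100% = killing by high DMSO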). The conditions noted are these: UWB1.289 ovarian carcinoma cells, stronger effect = higher value.
Assay [11] in a line: growth inhibition, single agents and combos, LFS_MB_2R, cell-based, cisplatin combos, synergistic combos for chromothripsis tumors (AID 1671457; in the data active = inhibition above about 80%;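 note: cells exposed to compound for four days before readout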). The conditions noted are these: LFS_MB_2R medulloblastoma cells, stronger effect = higher value.
Assay [12] is described as follows: UWB1.289_BRCA1 ovarian cancer growth, cell-based, BGB or cisplatin combinations (AID 1671459; in the data active = inhibition above about 80%). To be noted: UWB1.289 BRCA1 ovarian carcinoma, drug combinations, stronger effect = higher value.
A short description of assay [13]: drug combination toxicity in non-malignant astrocytes – cell-based, BGB or cisplatin IC20 combos, cytotoxicity control for chromothriptic childhood tumor combination screen (AID 1671460; in the data active = inhibition above about 80%;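 note: cells exposed to compounds for 96 hours before viability readout; 0% = vehicle and 100% = killing control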). To be noted: Human astrocytes, viability inhibition, drug combinations, at 0.5 µM, stronger effect = higher value.
Assay [14] in a line: BT084 cell growth, single and combined drugs, ICGC_MB145, cisplatin and BGB IC40 combos (AID 1671461; in the data active = inhibition above about 80%;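 note: cells exposed to drugs for 96 hours; 0% = vehicle DMSO and 100% = high DMSO full killing control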). The conditions noted are these: BT084 medulloblastoma cells, drug combinations, stronger effect = higher value.
A short description of assay [15]: RCMB18 cell growth, single agent and combined, cisplatin and BGB IC40 combos (AID 1671462; in the data active = inhibition above about 80%;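 note: cells exposed to compound for four days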). To be noted: RCMB18 medulloblastoma cells, stronger effect = higher value.
A short description of assay [16]: CRL1545 cell growth, single agent and combined, cisplatin and BGB IC20 combos (AID 1671464; in the data active = inhibition above about 80%;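 note: cells exposed to compound for 96 hours before readout; 0% = vehicle DMSO and 100% = high DMSO killing control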). To be noted: CRL1545 osteosarcoma cells, stronger effect = higher value.
The target of assay [17] is ATP-dependent translocase ABCB1 (Homo sapiens) (UniProt P08183). Nature of the assay: P-glycoprotein substrate transport blockade – cell-based (AID 377; in the data active = fluorescence slope change above about 50%). To be noted: MDR1-expressing cells, fluorescent substrate accumulation slope; stronger effect = higher value; concentration not given here.
Assay [18] can be described thus: viability loss in pontine glioma line – cell-based, SU-DIPG-IV, MIPE4.0, CellTiter-Glo, qHTS, dose response (AID 1347063; cut-off not given, nearly all actives have AC50 up to about 30 µM;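 note: compound exposure lasted 48 hours before the viability readout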). The conditions noted are these: CellTiter-Glo ATP luminescence.
In assay [19] the target is Mitogen-activated protein kinase 7 (Homo sapiens) (UniProt Q13164). Nature of the assay: Gal4-ERK5 driven luciferase induction – cell-based, HTS, primary screen (AID 1508626;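 active = luciferase signal above three times the same-plate solvent-only control wells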;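 note: luciferase driven by Gal4-ERK5 fusion binding five Gal4 sites before minimal TATA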). To be noted: HeLa Gal4-ERK5 transactivation, 18 h, at 5 µM, stronger effect = higher value.
Assay [20] in a line: galactose survival enhancers in mitochondrial complex I cybrids – cell-based, galactose medium, ATP luminescence, primary screen (AID 1645843;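 active = z-score of at least 1.8 in each of two replicates, scored against plate mean and spread of sample wells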;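 note: positive z means more ATP and so rescue of galactose-driven cybrid death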). The conditions noted are these: complex I mutant cybrid cells, 72 h, stronger effect = higher value.
Setting [21] is: measured here: combination with cisplatin, at 0.5 µM.
Where [22] appears, read: measured here: combination with cisplatin, at 5 µM.

Results filed as inconclusive are left out. The source made the active and inactive calls. Unless noted, no cut-off is given here; in the data, nearly all actives have AC50 up to about 26 µM.

By inhibition is commonly meant the relative decrease from the control value, in per cent. What is called AC50 is the concentration giving half of the maximal activity seen. The term IC50 denotes the concentration needed to halve the response being measured.

Chain of Mitogen-activated protein kinase 7 (Homo sapiens) (Q13164 whole entry, looked up, the tested form may be a part): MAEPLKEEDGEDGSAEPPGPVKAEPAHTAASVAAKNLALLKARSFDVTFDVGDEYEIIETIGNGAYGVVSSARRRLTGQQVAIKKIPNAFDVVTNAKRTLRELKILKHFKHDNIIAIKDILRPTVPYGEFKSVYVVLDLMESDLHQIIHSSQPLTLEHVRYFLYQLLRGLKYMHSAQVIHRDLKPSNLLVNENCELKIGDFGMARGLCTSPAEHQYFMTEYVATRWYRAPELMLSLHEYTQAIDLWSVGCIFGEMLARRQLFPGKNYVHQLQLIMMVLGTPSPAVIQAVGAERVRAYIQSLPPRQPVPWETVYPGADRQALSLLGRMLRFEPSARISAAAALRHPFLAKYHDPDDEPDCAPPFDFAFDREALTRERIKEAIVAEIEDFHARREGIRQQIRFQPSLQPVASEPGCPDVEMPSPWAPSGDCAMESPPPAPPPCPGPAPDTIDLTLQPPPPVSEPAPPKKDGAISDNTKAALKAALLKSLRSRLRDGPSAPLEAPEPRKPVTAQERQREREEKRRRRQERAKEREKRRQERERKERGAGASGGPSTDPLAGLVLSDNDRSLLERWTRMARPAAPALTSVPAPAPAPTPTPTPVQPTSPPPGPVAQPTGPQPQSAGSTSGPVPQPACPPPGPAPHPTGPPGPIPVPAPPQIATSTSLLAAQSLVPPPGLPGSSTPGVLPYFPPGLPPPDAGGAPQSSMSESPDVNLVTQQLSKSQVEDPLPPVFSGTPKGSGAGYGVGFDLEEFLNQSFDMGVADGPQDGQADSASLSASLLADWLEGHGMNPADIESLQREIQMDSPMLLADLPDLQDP
Chain of ATP-dependent translocase ABCB1 (Homo sapiens) (P08183 whole entry, looked up): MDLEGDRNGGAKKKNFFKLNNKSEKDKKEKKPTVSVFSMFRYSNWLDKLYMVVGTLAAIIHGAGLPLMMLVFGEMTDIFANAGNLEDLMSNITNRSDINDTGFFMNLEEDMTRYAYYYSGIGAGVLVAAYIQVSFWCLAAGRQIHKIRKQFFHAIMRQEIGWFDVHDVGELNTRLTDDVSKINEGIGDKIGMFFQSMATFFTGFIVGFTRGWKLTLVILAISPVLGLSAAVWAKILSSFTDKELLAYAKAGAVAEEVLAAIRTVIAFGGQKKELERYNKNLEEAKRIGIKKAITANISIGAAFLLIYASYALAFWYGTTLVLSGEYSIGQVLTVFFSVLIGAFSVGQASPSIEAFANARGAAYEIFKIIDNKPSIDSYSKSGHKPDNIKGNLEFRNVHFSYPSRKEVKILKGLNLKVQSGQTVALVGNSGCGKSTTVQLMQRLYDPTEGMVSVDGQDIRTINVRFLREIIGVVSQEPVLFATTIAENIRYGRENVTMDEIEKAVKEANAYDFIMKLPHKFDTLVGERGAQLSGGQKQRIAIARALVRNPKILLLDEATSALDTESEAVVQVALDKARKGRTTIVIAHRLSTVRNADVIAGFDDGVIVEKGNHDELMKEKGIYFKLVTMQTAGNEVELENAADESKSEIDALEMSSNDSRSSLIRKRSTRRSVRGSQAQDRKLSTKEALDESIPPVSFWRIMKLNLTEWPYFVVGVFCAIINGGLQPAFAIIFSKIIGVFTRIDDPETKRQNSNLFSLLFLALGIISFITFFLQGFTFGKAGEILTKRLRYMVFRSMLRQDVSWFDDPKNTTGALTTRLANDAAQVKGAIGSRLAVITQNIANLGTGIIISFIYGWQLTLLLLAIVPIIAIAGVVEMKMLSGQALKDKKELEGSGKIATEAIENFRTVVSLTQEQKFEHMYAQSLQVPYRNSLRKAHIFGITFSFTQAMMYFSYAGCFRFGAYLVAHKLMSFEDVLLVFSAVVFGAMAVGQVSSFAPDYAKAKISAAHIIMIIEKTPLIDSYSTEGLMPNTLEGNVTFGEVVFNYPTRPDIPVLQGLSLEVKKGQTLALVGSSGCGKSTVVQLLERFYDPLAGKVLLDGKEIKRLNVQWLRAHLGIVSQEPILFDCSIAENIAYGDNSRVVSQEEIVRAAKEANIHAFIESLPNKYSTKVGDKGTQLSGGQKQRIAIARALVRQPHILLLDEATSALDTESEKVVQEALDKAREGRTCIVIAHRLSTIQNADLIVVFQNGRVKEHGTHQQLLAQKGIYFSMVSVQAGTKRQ

As to `CC(S)C(=O)NCC(=O)O` (stereo not drawn), the molecule was called inactive in assay [1], in assay [2] and in assay [3].
For the molecule `CNC1CCCN(c2c(F)cc3c(=O)c(C(=O)O)cn(C4CC4)c3c2OC)C1` (stereo not drawn), the outcome in assay [1], in [4], in [5], in assay [6] and in assay [3] was inactive. For the same molecule, the inhibition in [7] (at 0.5 µM) is -44.6% (inactive); in assay [7] (measured here: combination with BGB IC40, at 0.05 µM) it was -12.2%; in [7] (setting [21]) it was -60.6%; in [7] (setting [22]), -26%; in assay [8] (at 0.5 µM), -81.1% (inactive); in assay [8] (measured here: combination with BGB at IC20, at 0.5 µM) it was -82.3%. Also, the inhibition in [8] (measured here: combination with cisplatin at IC20, at 0.5 µM) is -105%; in assay [9] (at 0.5 µM) it was -11% (inactive); in assay [9] (measured here: combo with BGB at IC20, at 0.5 µM), -20.4%; in [9] (measured here: combo with cisplatin at IC20, at 0.5 µM) it was -17.8%; in [10] (at 0.5 µM), -14.8% (inactive); in assay [10] (measured here: inhibition with BGB combination, at 0.05 µM), -34.6%. Moreover, the inhibition in assay [10] (measured here: inhibition with cisplatin combination, at 0.05 µM) is 0.742%; in [11] (at 0.5 µM) it was -13.2% (inactive); in [11] (setting [21]), -14.1%; in [11] (setting [22]), -12.8%; in assay [12] (BGB combination, concentration series, at 5 µM), -8.91%; in assay [12] (at 0.5 µM), -19.1% (inactive). The inhibition in assay [12] (cisplatin combination, concentration series, at 5 µM) was -12.5%; in [13] it was 2.51% (inactive); in [13] (measured here: combo with BGB IC20) it was -0.992%; in assay [13] (measured here: combo with cisplatin IC20) it was -5.96%; in assay [14] (at 0.5 µM) it was -3.94% (inactive); in assay [14] (cisplatin combination, at 0.5 µM), -12.4%. Besides, the inhibition in assay [14] (cisplatin combination, at 5 µM) was -20.7%; in assay [14] (measured here: BGB IC40 combination 0.05 uM, at 0.05 µM) it was -4.46%; in assay [14] (single agent, at 5 µM), -9.28%; in assay [15] (at 0.5 µM), -11% (inactive); in assay [15] (cisplatin combo, at 5 µM) it was -11%; in assay [15] (measured here: BGB IC40 combination, at 0.05 µM), -0.266%. Moreover, the inhibition in assay [15] (setting [21]) was -4.57%; in assay [15] (single agent, at 5 µM), -28%; in assay [16] (at 0.5 µM), -47.5% (inactive); in [16] (measured here: with BGB IC20 combination, at 0.5 µM) it was -52.5%; in assay [16] (measured here: with cisplatin IC20 combination, at 0.5 µM), -45%; in [16] (single agent, at 0.05 µM), 2.8%. Further, the inhibition in assay [16] (single agent, at 5 µM) is -16.1%.
With `NC(N)=NC(N)=NCCc1ccccc1`, the fluorescence slope change in assay [17] was 100% (active). Also, the result in assay [1], in assay [18], in assay [4], in assay [5], in assay [2] and in assay [6] was inactive. For the same molecule, the molecule was called inactive in assay [3]. Moreover, in [19], the luciferase signal was 40 AU (inactive). In assay [20], the z-score is -2.58 (inactive).
Consider `O=[N+]([O-])c1ccc(O)c2ncccc12`, for which the concentration at half-maximal activity (AC50) was 3.32 µM (active) in assay [4], 9.34 µM (active) in assay [5] and 2.95 µM (active) in assay [6]. For the same molecule, the IC50 in [3] is 23.5 µM (active).
On to `Cn1c(=O)c2c(ncn2CC2OCCO2)n(C)c1=O`, for which the molecule was classed as inactive in assay [4], in assay [5], in assay [6] and in assay [3]. For the same molecule, the z-score in assay [20] is 0.585 (inactive).
As to `Clc1ccc(C(Cn2ccnc2)OCc2ccsc2Cl)c(Cl)c1` (stereo not drawn), in assay [1], the molecule was called inactive. Also, the luciferase signal in assay [19] was 72 AU (inactive). In assay [20], the z-score was -1.6 (inactive).
For `CCCCCCCCCCCCCCCCCCCCCCO`, the molecule was called inactive in assay [1], in [18], in assay [4], in assay [5], in assay [2] and in [6]. Besides, in assay [3], the result was inactive. Besides, the luciferase signal in [19] was 140 AU (inactive).
Consider `Clc1ccc(Cn2c(CN3CCCC3)nc3ccccc32)cc1`, for which the fluorescence slope change in [17] is 82.8% (active). The result in assay [6] and in [3] was inactive. Moreover, the luciferase signal in [19] is 56 AU (inactive). The z-score in [20] is -1.35 (inactive).
As to `CNCCCC1c2ccccc2C=Cc2ccccc21`, the luciferase signal in [19] is 40 AU (inactive). Further, the z-score in [20] is -1.15 (inactive).
As for `CC[N+](CC)(CC(=O)Nc1c(C)cccc1C)Cc1ccccc1`, the luciferase signal in assay [19] was 36 AU (inactive).

Source of the values: PubChem BioAssay.
